Most compounds without a hit are left out; they make up all but 5.5% or so of the library.
Mito fusion act – blocks mitochondrial division or promotes mitochondrial fusion; 320,000 tested, 0.23% active; Potency, µM (series often up to 46.1 µM), for the others: at the top dose growth rescue (activation), hits mostly activators; AID 485298; S. cerevisiae fusion-defective mutant growth rescue, CellTiterGlo 48 h; also: % of control where 0% means no effect; nearly all actives have a fitted effect of over 45% in size
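S. cerevisiae fusion-defective temperature-sensitive mutants (e.g. fzo1-1, mgm1-5) grown 48 h at 37C in YPEG (ethanol/glycerol non-fermentable) medium with 23 nl compound per well; growth rescue read as CellTiterGlo luminescence.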
RORg inh – inhibitors of mouse ROR gamma transcriptional activity; P51450; Drosophila S2 Gal4-RORgamma UAS-luciferase reporter, 20 h; Potency, µM (top dose mostly 53.6 µM), for inactives: at the top dose activity change, negative = inhibition, actives largely listed as inhibitors; 310,000 tested, 5.4% active; AID 2551; also: % is scaled to controls: 0 for no effect and ±100 for the full control effect; nearly all actives have a fitted effect of over 60% in size
Target sequence (P51450 whole entry, looked up, the tested form may be a part): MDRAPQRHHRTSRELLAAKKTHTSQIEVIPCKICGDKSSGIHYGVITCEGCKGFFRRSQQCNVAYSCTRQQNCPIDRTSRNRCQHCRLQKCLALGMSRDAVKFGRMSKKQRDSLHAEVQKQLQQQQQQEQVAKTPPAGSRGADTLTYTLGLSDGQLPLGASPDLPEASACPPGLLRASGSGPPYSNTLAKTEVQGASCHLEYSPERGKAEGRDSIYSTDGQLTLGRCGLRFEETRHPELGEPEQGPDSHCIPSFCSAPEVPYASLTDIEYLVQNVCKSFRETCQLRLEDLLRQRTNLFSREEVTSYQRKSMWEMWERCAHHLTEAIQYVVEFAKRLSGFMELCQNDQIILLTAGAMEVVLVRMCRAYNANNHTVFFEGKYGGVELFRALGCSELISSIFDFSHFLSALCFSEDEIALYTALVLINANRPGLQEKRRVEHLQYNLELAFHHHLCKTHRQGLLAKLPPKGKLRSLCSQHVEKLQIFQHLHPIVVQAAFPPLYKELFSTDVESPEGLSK
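ROR gamma transcriptional activity was tracked as Gal4-UAS luciferase output in stably transfected Drosophila Schneider cells, with compound added 1 hr before 700 uM copper sulfate induction and a 20 hr ambient-temperature incubation.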
uPA generation – inhibitors of cell surface uPA generation; cell surface uPA generation assay, qHTS; AID 540303; Potency, µM (highest dose often 38.3 µM), for inactives: at the top dose activity change, negative = inhibition, most hits filed as inhibitors; 330,000 tested, 0.31% active; active = well fitted inhibition curve with a large enough effect; inconclusive = small, poorly fitted or top-dose-only effect; inactive = no such curve, though single readings can be large or run the other way; tested in mouse RAW 264.7 cells; also: % is scaled to controls: 0 for no effect and ±100 for the full control effect; nearly all actives have a fitted effect of over 55% in size
BCR signal inh – chronic active BCR signaling inhibition; Potency, µM (doses to about 46.1 µM), without a hit: at the top dose activity change, negative = inhibition, most hits filed as inhibitors; ABC-DLBCL IkBa-CBG/CBR reporter, luminescence ratio, 4 h; 340,000 tested, 0.05% active; active = well fitted inhibition curve with a large enough effect in the signal ratio, with a control signal flat, not every such curve was filed as active; inconclusive = small, poorly fitted or top-dose-only effect, or effect the other way, or a change in a side signal; the % refers to the signal ratio;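 also: plate controls were basal doxycycline-induced cells for no effect and cells given 10 µM MG132 for full effect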
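TMD8 human ABC-DLBCL cells with doxycycline-inducible IκBα–green luciferase fusion and unfused red luciferase, in 0.5% FBS medium; compounds up to 46 uM, 4 h at 37C. Green/red luminescence ratio, filter-overlap corrected, fitted to concentration-response curves.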
Gal4-VP16 FLuc – counter-screen for ROR gamma inhibitors: Gal4-VP16 reporter; Drosophila S2 Gal4-VP16 UAS-luciferase, luminescence, 20 h; Potency, µM (titrated, usually from 53.6 µM), inactives show at the highest dose activity, negative = inhibition, actives largely listed as inhibitors; 310,000 tested, 3.5% active;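 also: Gal4-VP16 expression switched on by copper sulfate through the metallothionein promoter; % is scaled to controls: 0 for no effect and ±100 for the full control effect; nearly all actives have a fitted effect of over 50% in size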
a7 integrin act – integrin-mediated muscular dystrophy alleviation activation; 350,000 tested, 0.064% active; AID 624291; Potency, µM (series often up to 38.3 µM), without a hit: top-dose activation, most hits filed as activators; alpha7betagal myoblasts, beta-gal FDG fluorescence, 48 h;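 also: 100% = response of the positive control SU9516; nearly all actives have a fitted effect of over 60% in size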
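alpha7betagal+/- myoblasts (passage 13, 250/well) treated 48 h at 37C with compounds at 1:260 dilution of DMSO stock. Lysed, then beta-galactosidase activity read as FDG fluorescence (ex 480/em 540) after 30 min, with pre-read for autofluorescence.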
The depositor's hits bear a star; ? = inconclusive; · = not tested or not shown; [ ] = another dose, or the depositor's remark. Unless noted, calls follow the shape of the dose curve; as a rule, active = well fitted curve in the direction sought with a large enough effect; inconclusive = small, poorly fitted or top-dose-only effect, or another doubt; inactive = no such curve, though single readings can be large; an effect the other way counts as inactive or inconclusive. Potency is read from the fitted curve at half-maximal effect.

SMILES | Mito fusion act | RORg inh | uPA generation | BCR signal inh | Gal4-VP16 FLuc | a7 integrin act
Cc1cc(NC(=O)c2ccc(S(=O)(=O)N(C)CC3CCCO3)cc2)no1 (stereo not given) | -1.2% | ? | 0.8% | 14.3% | -10.0% | 18.5%
CC(C)(C)OC(=O)N1CCC(NC(=O)c2nc[nH]c2C(=O)NCc2ccccc2)CC1 | -3.7% | · | -12.2% | 9.1% | · | -35.1%
CC1CN(c2ncc(/C=N/NC(=O)c3ccccc3O)s2)CC(C)O1 (stereo not given) | 1.5% | 0.355µM* | -1.6% | ? | 1.26µM* | -8.7%
C=CCc1c(C)nc(N2CCSCC2)[nH]c1=O | -2.5% | 4.7% | -3.6% | ? | -7.6% | 22.9%
COc1ccc2nc(-c3ccccn3)[nH]c2c1 | -8.8% | · | ? | ? | · | -6.1%
O=C(Nc1cccc(S(=O)(=O)N2CCOCC2)c1)c1cc(S(=O)(=O)N2CCOCC2)c(Cl)cc1Cl | · | · | 5.3% | · | · | -28.4%
CCCn1c(CN2CCN(C(=O)OCC)CC2)nc2cc(NC(=O)C(C)C)ccc21 | 5.0% | -5.4% | ? | -4.0% | -1.1% | -45.0%
S=C(Nc1ccc(Cl)cc1)NC1CC2CCCC(C1)N2C1CCCC1 (stereo not given) | -16.8% | -0.8% | -4.7% | -0.1% | -0.6% | -44.5%
CCOC(=O)C1CCCN(S(=O)(=O)c2ccc3c(c2)CC(C)N3C(=O)C2CC2)C1 (stereo not given) | 12.4% | 15.8% | -9.0% | 5.4% | -19.0% | 0.0%
Cc1cc(C)c(S(=O)(=O)NCC23C=CC(O2)C2C(=O)N(c4ccccc4)C(=O)C23)c(C)c1 (stereo not given) | -5.7% | 15.8µM* | -2.5% | 10.8% | ? | 0.0%
Cc1sc2nc(CN3CCOCC3)nc(NCCc3ccccc3)c2c1C | 16.1% | 7.08µM* | -1.4% | -3.9% | ? | -5.9%
COC(=O)N=Nc1c(O)n(Cc2ccccc2)c2ccccc12 | 1.5% | -5.0% | -3.1% | 11.8% | -0.5% | -7.1%
CC(=C/c1ccccc1)/C=N/n1c(-c2ccco2)n[nH]c1=S | 9.7% | 17.3% | 0.6% | ? | -1.0% | -6.7%
CCO/C=C/C(O)(CNC(=O)c1ccc(C(C)(C)C)cc1)C(F)(F)F (stereo not given) | 18.7% | -85.4% | 7.2% | ? | 20µM* | 11.1%
COc1cc2c(cc1OC)CN(c1nc(CN3CCOCC3)nc3sc4c(c13)CCC(C)C4)CC2 (stereo not given) | ? | 11.2µM* | -4.0% | -1.3% | ? | -11.5%
CN(C)c1ccc(C(C#N)c2ccccc2)nn1 (stereo not given) | 1.6% | -4.6% | 0.0% | 3.2% | 8.6% | -30.4%
CC(C)[C@@H](C(=O)NC1CCN(Cc2ccccc2)CC1)N1C(=O)N2CCc3c([nH]c4ccccc34)[C@@]2(C)C1=O | 0.6% | -9.1% | ? | ? | 2.9% | -40.5%
Cc1nnc(-c2ccccc2)c(=O)n1/N=C/c1c(O)ccc2ccccc12 | 0.3% | ? | -6.1% | ? | 17.8µM* | 22.4%
Cc1cn(C)c(CC(=O)Nc2cccc(C#N)c2)c1C(=O)O | · | · | · | 5.0% | · | ·
CCOC(=O)C(=Cc1c[nH]c2ccc(S(=O)(=O)N(C)C)cc12)C(=O)OCC | -1.7% | ? | -3.0% | ? | -15.8% | 0.0%
CC(OC(=O)C1=COCCO1)C(=O)Nc1cc(S(=O)(=O)N2CCCCC2)ccc1Cl (stereo not given) | -0.7% | 15.7% | 9.2% | 4.6% | -1.3% | 0.7%
Cc1ccccc1NC(=S)N1CCCCCC1 | -13.1% | 11.2µM* | 0.0% | 0.4% | -26.9% | -31.1%
Nc1nnc(SCC(=O)c2ccccc2)s1 | 0.6% | -3.0% | 1.6% | ? | -13.8% | 22.5%
COc1ccc(NC(=S)N2CCc3ccccc3C2)cc1OC | -3.1% | 11.2µM* | -4.7% | -2.0% | -5.8% | 12.2%
Cc1cccc(N2CCN(C(=O)Cc3c(C(=O)O)c(C)cn3C)CC2C)c1 (stereo not given) | · | · | · | 4.0% | · | ·
SMILES | Mito fusion act | RORg inh | uPA generation | BCR signal inh | Gal4-VP16 FLuc | a7 integrin act
O=C(N/N=C/c1ccc(N2CCOCC2)cc1)c1ccc(O)cc1 | -4.3% | 4.47µM* | -22.5% | ? | ? | -29.3%
CC1(C)C(=O)Nc2ccccc2N1C(=O)COC(=O)c1ccc([N+](=O)[O-])o1 | · | · | -11.0% | 2.1% | · | 2.7%
N#Cc1c(N2CCCC2)nc(N)c2c(N)nc(N3CCCC3)cc12 | 20.5% | 8.91µM* | -10.3% | 18.3% | -5.5% | -14.3%
CCOC(=O)CN1C(=O)S/C(=C/c2ccc(N3CCCCC3)o2)C1=O | 0.0% | -6.1% | 1.9% | -4.4% | -8.2% | -24.5%
COC(=O)CCC(=O)Nc1ccc(Cl)c(Cl)c1 | -4.3% | 24.6% | 9.8% | 5.5% | 5.7% | -25.0%
COC(=O)NC(C)N1C(=O)C2C3C=CC(C3)C2C1=O (stereo not given) | 11.2% | 0.0% | 2.5% | 0.0% | 3.2% | -23.6%
COc1ccccc1Cn1c(=O)c2ccccc2n2c(Sc3ncnc4sccc34)nnc12 | -14.4% | 11.2µM* | -18.2% | 0.7% | ? | -63.7%
COc1cccc(NC(=S)N(Cc2ccccn2)Cc2ccccc2Cl)c1 | 2.5% | 6.31µM* | -15.1% | 2.1% | ? | -24.0%
COc1ccc(C(=O)N2CCC[C@@]3(CCN(C(=O)Nc4ccccc4)C3)C2)cc1 | · | -37.9% | · | · | 3.5% | ·
CCCOc1ccccc1NC(=O)/C=C/C(N)=O | -6.0% | 3.98µM* | · | ? | 4.47µM* | -23.4%
Cc1cc(C(=O)c2ccc(C(C)(C)C)cc2)c(NC(=O)CCl)s1 | 7.3% | 11.2µM* | -9.8% | -1.3% | ? | -49.7%
FC(F)(F)c1cccc(NC(=S)Nc2cccc(NC(=S)Nc3cccc(C(F)(F)F)c3)n2)c1 | 12.2% | 5.01µM* | -2.4% | ? | ? | 16.2%
CCN(CC(=O)Nc1ccc(NC(C)=O)cc1)C(=O)c1ccc(NC2CC2)c([N+](=O)[O-])c1 | -1.5% | · | 0.6% | 3.1% | · | 18.9%
Cc1ccccc1C(=O)N1CCN(c2ccc(NC(=S)NC(=O)c3ccco3)cc2)CC1 | -4.9% | 15.8µM* | -1.5% | ? | ? | -15.9%
CC1=NN(C(=O)COc2ccc(C)c(C)c2)C(O)(c2ccc(Cl)cc2)C1 (stereo not given) | 14.7% | 7.08µM* | -4.3% | ? | 15.8µM* | 5.6%
CCOc1ccc(-c2nc(CSCC(=O)NC3CC3)c(C)o2)cc1 | -2.4% | 8.91µM* | -11.5% | -9.4% | ? | -8.2%
CC(C)=CCC/C(C)=C/CC/C(C)=C/COc1ccc2ccc(=O)oc2c1 | · | · | -8.1% | 1.8% | · | -9.5%
